tested on: Vero E6 infected with SARS-CoV-2; experiment: SARS-CoV-2 infection rate relative to infected DMSO; higher = more infection, active = 60 or less; settings: 24 h

Row | Structure (SMILES) | SARS-CoV-2 infection rate
1 | COCC[n+]1c2c(n(Cc3cnccn3)c1C)C(=O)c1ccccc1C2=O (0.833333 µM) | 108% (inactive)
2 | CC(C)(C)NC[C@H](O)COc1cccc2c1CCCC2=O [levobunolol] (10 µM) | 108% (inactive)
3 | CCOC(=O)c1ccc(N)cc1 [benzocaine] (10 µM) | 112% (inactive)
